This passage reports Potency results from PubChem BioAssay AID485297 (National Center for Advancing Translational Sciences (NCATS), 2010).

The campaign covered roughly 320,000 compounds. About 9,100 (2.8%) were called active. Entries that show only a call come without a potency. Another 3% or so got no clear call; they are omitted. This is one part of a sample in which actives are shown more often than they occur. The call rests on the fitted dose curve; in most records, active means well fitted activation curve with a large enough effect; inconclusive means small, poorly fitted or top-dose-only effect; inactive means no such curve, though single readings can be large or run the other way.
Potency means the concentration at half of the fitted maximal effect.

A short description of the assay: qHTS Assay for Rab9 Promoter Activators. Further: nearly all actives have a fitted effect of over 60% in size. Conditions: Huh7 Rab9 promoter-luciferase reporter, luminescence, 24 h; series mostly up to 9.22 µM. The gist of the method:
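Luminescence from Amplite-detected luciferase (10 minutes, ambient) reports Rab9 promoter activation. Before that, stable Rab9-luciferase Huh7 cells (1500/well, reduced-serum OP-MEM I plus 10% FBS) were exposed to compound for 24 hours at 37C.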
Turning to `O=S(=O)(NC1CCN(S(=O)(=O)c2ccc3c(c2)OCCO3)CC1)c1c(F)cccc1F`, the Potency entry is “inactive”.
Take `CCCn1c(=O)c(C(=O)Nc2cc(C)ccn2)c(O)c2ccccc21`: the Potency entry was “inactive”.
The figure for `CC(=O)c1ccc(N2Cc3ccccc3C2)cc1` is 1.78 µM (active); for `O=C(Nc1ccc(Br)cn1)c1ccc([N+](=O)[O-])o1` it is “inactive”; for `COc1ccc(NC(=O)COC(=O)c2n[nH]c3ccccc23)c(OC)c1` it is “inactive”.
With `COc1ccc(Cl)cc1NC(=O)COc1ccc2c(c1)OCO2`, the Potency entry is “inactive”.
The figure for `Cc1ccc(C(=O)Nc2nnc(-c3cccs3)s2)cc1C` is 3.55 µM (active); for `COc1cccc(COc2ccc(N(C)S(=O)(=O)c3ccccc3)cc2)c1` it is “inactive”.
Turning to `CN1CCN(S(=O)(=O)c2cccc(C(=O)Nc3cccc(S(N)(=O)=O)c3)c2)CC1`, the Potency entry was “inactive”.
With `O=C(CCc1nc2sc3c(c2c(=O)[nH]1)CCCC3)NCC(=O)Nc1ccccc1Br`, the Potency entry is “inactive”.
Turning to `CC(C#N)(NC(=O)CN1CCN(S(=O)(=O)c2cc(C(F)(F)F)ccc2Cl)CC1)C1CC1` (stereo not drawn), the Potency entry was “inactive”.
As to `O=C(CN1CCN(c2ccccn2)CC1)N1CCc2ccccc21`, the Potency result is “inactive”.
On to `CN(C)S(=O)(=O)c1ccc(C(=O)NCC2(N3CCOCC3)CCCCC2)cc1`, for which the Potency result is “inactive”.
The same measure for `Cc1csc(=O)n1CCC(=O)OCC(=O)NNC(=O)c1ccc(Br)cc1`: “inactive”; for `CC1CCCCC1NC(=O)NC(=O)COC(=O)C1=NN(c2ccccc2)C(=O)CC1` (stereo not drawn): “inactive”; for `COc1cccc(NC(=O)CN(C)CC(=O)c2c(N)n(Cc3ccccc3)c(=O)n(C)c2=O)c1`: “inactive”.
In the case of `Cc1cccc(/C(N)=N/OC(=O)c2ccccc2Cl)c1`, the Potency was 0.891 µM (active).
Consider `CCCCNC(=O)Cn1nc(C)c(S(=O)(=O)N2CCOCC2)c1C`, for which the Potency entry was “inactive”.
The same measure for `CC(C)C(=O)Nc1ccc(C(=O)NNC(=O)c2cccs2)cc1`: “inactive”; for `CCNC(=O)c1cccc(NC(=O)C2CC(=O)N(CCc3ccccc3)C2)c1` (stereo not drawn): “inactive”.
`COCc1c(C(=O)OCC(=O)Nc2ccc(OC(F)F)cc2)oc2ccccc12`: the Potency result is “inactive”.
Take `Cc1ccc(NC(=O)CCNC(=O)c2ccc([N+](=O)[O-])cc2)cc1S(=O)(=O)N1CCOCC1`: the Potency result is “inactive”.
The same measure for `Cc1cccc(C(=O)c2cccc(C)c2)c1`: “inactive”; for `Cc1occc1C(=O)Nc1nnc(-c2ccncc2)s1`: “inactive”; for `COc1ccc(-c2nc3n(c2Br)CCC3)cc1`: 2.51 µM (active).
On to `Cc1ccc(F)cc1NC(=O)CSCc1c(C)noc1C`, for which the Potency result is “inactive”.
Consider `Cc1ccc(Cn2c(C)c3cnn(CC(=O)NCc4ccccn4)c(=O)c3c2C)cc1`, for which the Potency result was “inactive”.
The entry for `CC(=O)NC12CC3CC(C1)CC(C(=O)N1CCN(C(=O)c4ccco4)CC1)(C3)C2` is “inactive”; for `Nc1cc(N)nc(SCC(=O)Nc2cccc(S(=O)(=O)N3CCCCC3)c2)n1` it is “inactive”; for `CC(=O)Nc1ccc(S(=O)(=O)Nc2ccc(N3CCOCC3)c(F)c2)cc1` it is “inactive”.
The same measure for `CC(C)CC(=O)N/C(N)=N/c1nc2ccccc2s1`: 2.82 µM (active); for `Cc1cc(C)cc(-c2nnc(SCC(=O)NC3CC3)o2)c1`: “inactive”; for `Cc1cccc(C)c1NC(=O)CNC(=O)C1CCCC1`: “inactive”.
In the case of `CCc1ccc(NC(=O)N2CCc3ccccc3C2)cc1`, the Potency is 2.24 µM (active).
As to `Cc1nnc(NC(=O)/C=C/c2ccco2)s1`, the Potency result was “inactive”.
Turning to `COc1cccc(N2CCN(CC(=O)Nc3ccnn3C3CCCC3)CC2)c1`, the Potency entry is “inactive”.
The same measure for `O=C(Nc1ccccc1Cl)c1ccc2nsnc2c1`: 2.51 µM (active); for `O=C(N/N=C/c1cccc([N+](=O)[O-])c1)C1CC(=O)N(c2ccc(Br)cc2)C1` (stereo not drawn): “inactive”.
The same measure for `CCCCc1nc2cc(C(=O)NCCc3cnn(C)c3)ccc2o1`: “inactive”; for `Cc1ccc(S(=O)(=O)N2CCCCC2)cc1C(=O)N1CCN(CCO)CC1`: “inactive”; for `COC(=O)c1cc(NC(=O)C2C3C=CC(C3)C2C(=O)O)cc(C(=O)OC)c1` (stereo not drawn): “inactive”.
Turning to `Cc1ccc(S(=O)(=O)N(C)CC(=O)NCC(c2ccc(F)cc2)N2CCOCC2)cc1` (stereo not drawn), the Potency result was “inactive”.
The entry for `CN(C)c1nc(=Nc2cccc(Cl)c2)ss1` is “inactive”; for `O=C1COc2ccc(C(=O)CSc3ccc(Br)cc3)cc2N1` it is “inactive”; for `CN(C(=O)CSc1nnc(-c2ccc(C(C)(C)C)cc2)n1C)C1CCS(=O)(=O)C1` (stereo not drawn) it is “inactive”.
Take `CCOC(=O)N1CCN(S(=O)(=O)c2ccc3c(c2)C(C)C(=O)N3)CC1` (stereo not drawn): the Potency entry was “inactive”.
The same measure for `COc1cc(/C=N/NC(=O)c2ccc(N3CCCC3=O)cc2)ccc1O`: 3.98 µM (active); for `CCO/N=C(/C)c1c(O)cc(-c2ccccc2)n(-c2ccccc2)c1=O`: “inactive”.
Turning to `O=C(O)c1ccc(N/N=C/c2cn(-c3ccccc3)nc2-c2cccs2)cc1`, the Potency is 0.447 µM (active).
The entry for `CCOc1ccc2nc(N(CCN(C)C)C(=O)c3ccc4ccccc4c3)sc2c1` is “inactive”.
The same measure for `Cc1cccc(CSc2nnc(NC(=O)CSc3nnc(C)s3)s2)c1`: “inactive”; for `CCC(=O)c1ccc(OCC(=O)N(CC)CC2COc3ccccc3O2)cc1` (stereo not drawn): “inactive”.
The same measure for `Fc1cccc(Cl)c1COc1ccc(-c2nnco2)cc1`: “inactive”.
For `O=C(Nc1ccc(NC(=O)c2ccccc2F)cc1)c1ccccc1F`, the Potency result is “inactive”.
The entry for `COc1ccc(OC)c(-c2csc(NC(=O)COC(=O)C3CC3)n2)c1` is “inactive”.
Turning to `Cc1ccc(C(=O)OCC(=O)Nc2ccc(Cl)cn2)cc1S(=O)(=O)N1CCOCC1`, the Potency entry is “inactive”.
The entry for `COc1ccccc1-c1nc(SC)n[nH]1` is “inactive”; for `O=C(NCC1CCCO1)c1ccc(S(=O)(=O)Nc2ccc(F)cc2)cc1` (stereo not drawn) it is “inactive”.
Consider `COC(=O)c1ccc(/C=N/NC(=O)C(=O)N2CCCCCC2)cc1`, for which the Potency result was “inactive”.
The entry for `CSc1ccccc1OCc1cc(C(=O)N(C)CCc2c(C)n[nH]c2C)no1` is “inactive”.
The same measure for `CC(=NCc1ccco1)c1c(C(F)(F)F)[nH]n(-c2nc3ccccc3s2)c1=O`: 2 µM (active).
The entry for `CCN(CC)S(=O)(=O)c1ccc(N2CCOCC2)c(NC(=O)c2ccc(=O)n(C)n2)c1` is “inactive”; for `Cc1ccc(CN2CC(C(=O)NNC(=O)Cn3ccc(C(F)(F)F)n3)CC2=O)cc1` (stereo not drawn) it is “inactive”; for `CCOC(=O)c1ccccc1NC(=O)COC(=O)C(Cc1c[nH]c2ccccc12)NC(C)=O` (stereo not drawn) it is “inactive”.
On to `COc1ccc(CNC(=O)c2ccc3oc(C(C)C)nc3c2)cc1`, for which the Potency is 2.82 µM (active).
For the molecule `CC(=O)Nc1ccc(-c2nc3ccccc3o2)cc1`, the Potency is 1 µM (active).
For the molecule `O=C(CN(c1cc(C(F)(F)F)ccc1Cl)S(=O)(=O)c1ccccc1)NCc1cccnc1`, the Potency entry is “inactive”.
The entry for `C[C@H](OC(=O)n1ccnc1)[C@@H]1O[C@@]2(C)CCC[C@@H]1O2` is “inactive”.
The entry for `C=CCC(NC(=O)Cc1ccccc1)C(=O)NCCC` (stereo not drawn) is “inactive”; for `COc1ccc(OCc2ccc(-c3nc4ccccc4c(=O)n3N)o2)cc1` it is 1.26 µM (active).
The same measure for `N#Cc1ccc(OCC(=O)NC(=O)NC2CCS(=O)(=O)C2)cc1` (stereo not drawn): “inactive”.
Regarding `Cc1ccsc1C(=O)N/N=C/c1ccc([N+](=O)[O-])cc1`, the Potency is 3.55 µM (active).
On to `Cc1csc(NC(=O)CSc2nc(=O)n(CCCN(C)C)c3c2CCC3)n1`, for which the Potency result was “inactive”.
